Compound activity as filed in PubChem BioAssay.
ANO1 activ – activators or potentiators of mouse TMEM16A chloride channel. B-score at 10 µM. actives 0.3% (n = 340,000). Q8BHY3. HEK293 TMEM16A/YFP-H148Q/I152L, iodide quench fluorescence; stronger effect = lower value;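 active = fluorescence-ratio B-score plate-corrected deviation score at least 3 library SD below zero, with starting fluorescence score within 5 deviations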;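 also: channel opened by trigger with iodide after compound preincubation; score built on the fluorescence ratio of max minus min over baseline; more negative score means more quench and so TMEM16A activation or potentiation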
Target sequence (Q8BHY3 whole entry, looked up): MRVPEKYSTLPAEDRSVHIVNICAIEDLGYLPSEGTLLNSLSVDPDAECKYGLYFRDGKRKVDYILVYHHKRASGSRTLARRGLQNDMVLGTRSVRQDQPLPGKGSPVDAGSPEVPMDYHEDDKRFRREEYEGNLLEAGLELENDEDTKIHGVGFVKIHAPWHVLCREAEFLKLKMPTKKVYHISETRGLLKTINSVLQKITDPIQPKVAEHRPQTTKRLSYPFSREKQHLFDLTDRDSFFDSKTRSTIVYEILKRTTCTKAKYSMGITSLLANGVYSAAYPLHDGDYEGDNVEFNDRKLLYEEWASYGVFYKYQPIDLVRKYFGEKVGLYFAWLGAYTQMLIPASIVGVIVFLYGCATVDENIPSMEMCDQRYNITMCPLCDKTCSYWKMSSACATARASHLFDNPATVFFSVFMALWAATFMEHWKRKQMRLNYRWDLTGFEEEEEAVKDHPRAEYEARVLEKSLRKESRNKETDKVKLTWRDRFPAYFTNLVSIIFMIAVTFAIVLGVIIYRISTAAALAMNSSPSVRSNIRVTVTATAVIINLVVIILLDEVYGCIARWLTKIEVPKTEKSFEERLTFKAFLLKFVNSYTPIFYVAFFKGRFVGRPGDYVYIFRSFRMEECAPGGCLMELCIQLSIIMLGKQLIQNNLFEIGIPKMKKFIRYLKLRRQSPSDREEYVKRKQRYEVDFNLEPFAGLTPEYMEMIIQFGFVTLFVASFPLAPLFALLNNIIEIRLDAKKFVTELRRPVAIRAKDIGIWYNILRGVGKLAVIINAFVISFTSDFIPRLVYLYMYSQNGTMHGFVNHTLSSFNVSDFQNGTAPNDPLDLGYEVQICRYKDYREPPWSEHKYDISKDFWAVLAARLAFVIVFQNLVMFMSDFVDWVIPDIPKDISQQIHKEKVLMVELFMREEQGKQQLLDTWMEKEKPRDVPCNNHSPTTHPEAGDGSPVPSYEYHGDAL
MPTP inh – blocks calcium-induced mitochondrial swelling | isolated mouse mitochondria, Ca2+ swelling absorbance, 30 min | actives 1.4% (n = 360,000) | inhibition, % at 10 µM;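 active = inhibition of 50% or more, scaled per plate between neutral and stimulator controls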;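 also: 0% = DMSO wells given calcium and 100% = 1 mM EGTA wells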
NR3A LBD binder – NR3A (human) ligand-binding domain modulation; NR3A LBD differential scanning fluorimetry, Tm shift; 0% = protein alone, 100% = glycine-bound protein; Tm shift relative to glycine control, % at 25 µM; actives 2.5% (n = 340,000); AID 1259313;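 active = melting temperature shift of at least 10% of the positive control shift, at one fixed dose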
ANO1 block – blocks the mouse calcium-activated chloride channel TMEM16A; actives 1.2% (n = 310,000); AID 588511; HEK293 TMEM16A/YFP iodide influx fluorescence, ionomycin; normalized B-score (activity score, 25-100; higher = stronger inhibition) at 10 µM; Q8BHY3;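 active = ratio plate-corrected score three or more library SD toward inhibition, starting fluorescence score within five deviations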;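 also: score derived from kinetic fluorescence span divided by baseline fluorescence per well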
CRFBP-R2 block – blocks CRF-induced signaling of the CRF-BP/CRF-R2 complex | HEK293 CRF-R2/CRF-BP, CRF-induced calcium fluorescence | inhibition, % at 11.8 µM | actives 0.59% (n = 350,000) | AID 588475;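 active = inhibition of the ligand-induced calcium signal above about 50% at the single tested concentration, limit read from the data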
CRFR2-BP ag – agonists of human CRF-binding protein/CRF-R2 receptor complex | HEK293 CRF-R2/CRF-BP, calcium dye fluorescence (FLIPR); percent of saturating CRF peptide response | activation, % at 13.2 µM | actives 0.46% (n = 350,000) | AID 588473;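 active = activation of at least 50%, plus an integration ratio under a set limit after plate pattern correction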;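 also: plate controls were neutral control wells without compound for no effect and CRF at EC100 for full effect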
* = called active by the depositor; i = inactive; x = no result given. Rows were chosen to be rich in hits. Some 5.1% of all compounds tested hit in one or more screens of this group.

SMILES | ANO1 activ | MPTP inh | NR3A LBD binder | ANO1 block | CRFBP-R2 block | CRFR2-BP ag
COc1ccc(NC(=O)NNC(=O)COc2ccc3ccccc3c2)cc1OC | i | 0.7 | 15.9* | i | -13.8 | 1.8
CCCNC(=O)c1nnsc1S(=O)(=O)c1ccc(Cl)cc1 | i | -1.1 | -2.2 | x | 70.2* | 11.2
COc1ccc(CCNC(=O)c2ccc3nc[nH]c3c2)cc1 | i | 0.0 | -13.2 | i | 2.4 | 1.4
COc1ccc(C(=O)COC(=O)c2cccnc2SC)cc1 | i | -1.7 | 0.8 | i | 78.0* | 0.4
O=C1OCCN1C(=O)[C@H]1[C@H](c2ccc(F)cc2)C(c2ccc(F)cc2)=NN1c1ccc(Br)cc1 | i | 1.5 | -3.9 | i | -2.4 | 10.7
Clc1ccc(SCNc2ccccc2Cl)cc1 | i | -1.1 | 10.3* | i | -19.6 | 0.5
O=[N+]([O-])c1ccc(OCc2nnc(-c3ccccc3)o2)cc1 | i | -1.4 | -1.0 | 100* | 36.4 | 1.0
Cc1cc2nc(NCCCO)n(CC(=O)c3cc(C(C)(C)C)c(O)c(C(C)(C)C)c3)c2cc1C | i | 37.5 | -6.0 | 100* | -17.8 | -1.7
CCOC(=O)CSC1=C(C#N)C(c2ccc(Cl)cc2)C(C(=O)OC)C(=O)N1 (stereo not drawn) | i | 0.7 | 1.8 | i | 52.7* | -2.8
CC(=O)Nc1ccc(S(=O)(=O)Nc2nc3ccccc3nc2Nc2ccccc2)cc1 | i | 2.5 | 10.2* | i | 3.6 | 0.1
CC(C)(C)OC(=O)C[C@@H]1C/C=C\C[C@H](CC(=O)N(CCO)Cc2ccccc2)C(=O)N[C@H](Cc2ccccc2)COC1=O | i | 0.8 | -1.8 | x | -2.4 | -5.4
Cc1cc(C)cc(Oc2cc(NC(=O)c3cn(C)nc3C)cc([N+](=O)[O-])c2)c1 | i | 31.7 | 13.5* | i | 7.3 | 0.9
Cc1ccc(S(=O)(=O)Nc2ccc(-c3nc4ccc(C)cc4s3)cc2)cc1 | i | -4.2 | 16.0* | i | -18.1 | 9.0
CN(C(=O)/C(N=Nc1cccc(C(F)(F)F)c1)=C(\O)C(F)(F)F)c1ccccc1 | i | -0.3 | -2.6 | 100* | -11.2 | 4.9
Cc1ccc(CNC(=O)c2cccc3c2C(=O)c2ccc(N4CCCCC4)cc2S3(=O)=O)cc1 | i | 1.0 | -2.1 | x | -18.5 | 57.2*
CCOc1ccc(-c2nc(N)ncc2Oc2cccc(OC)c2)c(O)c1 | i | 1.9 | -18.4 | i | 53.7* | -0.3
C/C(=N\NS(=O)(=O)c1ccc([N+](=O)[O-])cc1)c1ccc2c(c1)OCO2 | i | 0.8 | 2.1 | i | 7.8 | -2.6
Nc1ncnc2c1ncn2C1OC(CO)C2OC21 (stereo not drawn) | x | 0.4 | x | x | x | x
Cn1cc(S(=O)(=O)Nc2ccc(Br)cc2F)c(=O)n(C)c1=O | i | 0.3 | 1.7 | i | 71.2* | 4.0
O=c1c(O)c(-c2ccc(O)cc2)oc2cc(O)cc(O)c12 | i | 0.1 | 13.3* | i | -32.4 | -2.3
CC1Cc2cc(S(=O)(=O)CCC(=O)NC3CCCCC3)ccc2N1C(=O)C1CC1 (stereo not drawn) | i | -0.4 | -2.6 | i | -3.7 | 0.8
COc1ccc(NS(=O)(=O)c2cn(C)c(=O)n(C)c2=O)cc1 | i | -1.0 | 0.8 | i | -6.8 | -1.1
COc1cc(/C=C(\NC(=O)c2ccccc2)C(=O)Nc2nccs2)ccc1OC(C)=O | i | -0.9 | -2.5 | i | -6.1 | -0.5
CCOC(=O)c1sc(NC(=O)CSc2nc3cccnc3n2C)nc1C | i | 5.7 | 0.9 | i | 6.0 | 0.7
O=C(C1CCCN1S(=O)(=O)c1ccc(Cl)c(Cl)c1)N1CCOCC1 (stereo not drawn) | i | 0.3 | 10.2* | i | 1.6 | 0.7
SMILES | ANO1 activ | MPTP inh | NR3A LBD binder | ANO1 block | CRFBP-R2 block | CRFR2-BP ag
COc1ccc(NC(=O)Nc2ccccc2F)cc1Cl | i | 12.1 | 20.3* | i | 14.1 | -1.2
O=C(CCc1ccccc1)NNC(=O)COc1ccccc1 | i | -1.5 | 12.7* | i | 21.4 | 1.2
Cc1ccc(N2CCN(c3ccc(C)cc3)C2c2cccnc2)cc1 | i | 1.9 | 0.9 | 25* | -82.1 | 8.0
CCOC(=O)C1=CC[C@H]2c3c(c4ccccc4n3C)C[C@H]1N2C | i | 1.1 | 1.1 | x | -1.8 | -0.9
S=C(Nc1ccccc1Cl)Nc1ccc(Cl)cc1Cl | i | 14.2 | -0.4 | i | -5.6 | -0.5
CC(C)(C)NC(=O)c1cc(-c2ccccc2)n[nH]1 | i | 0.3 | 0.9 | i | 2.1 | -0.2
CCCc1[nH]nc2c1C(C1CCCCC1)C(C#N)=C(N)O2 (stereo not drawn) | i | 0.3 | 1.6 | i | -10.7 | 0.2
CCOc1ccc(S(=O)(=O)NCCC(=O)N(C)Cc2cccs2)cc1 | i | -0.7 | 1.0 | x | 3.0 | -3.6
CCn1c(C)nc2cc(C(=O)N/N=C/c3ccc(O)cc3)ccc21 | i | -1.1 | -2.2 | i | -14.3 | 0.8
Cc1cccc(Cn2nnc3ccccc32)c1O | i | -0.4 | -5.1 | i | 0.1 | -0.2
O=C(Cn1nc(-c2ccccc2)c2ccccc2c1=O)NCC1CCCO1 (stereo not drawn) | i | 1.4 | -1.4 | i | 9.1 | -0.4
COc1ccc(OCC(=O)Nc2cccc(-c3nc4ccccc4[nH]3)c2)cc1 | i | 0.3 | 19.5* | i | -31.4 | -0.4
CCOC(=O)[C@@H]1[C@H]2COc3ccc(Br)cc3[C@H]2N2C(=O)N(c3ccc(C(F)(F)F)cc3)C(=O)[C@]12C | i | 0.8 | -5.8 | x | -3.9 | 3.4
Cc1cccc(NC(=S)NCCc2c[nH]c3ccccc23)c1 | i | 3.3 | 28.4* | i | 1.1 | -0.7
O=C(CCc1nc(-c2ccccc2)c(-c2ccccc2)o1)OCc1ccc(Cl)cc1 | -5.53* | -0.6 | 0.9 | i | -13.5 | 0.8
O=C(CCCN1C(=O)/C(=C/c2cccs2)SC1=S)NNC(=O)c1ccncc1 | i | 4.8 | -4.3 | i | -2.2 | 1.5
ClC1(Cl)CC1CSc1nnc(-c2ccncc2)o1 (stereo not drawn) | i | 2.5 | -1.6 | i | 4.8 | 0.2
COc1ccc2nc(SCC(=O)NCc3ccccc3)[nH]c2c1 | i | 1.7 | 0.9 | i | -5.7 | -3.0
Cc1cccc(C(=O)O/N=C(\N)c2ccc(Br)cc2)c1 | i | -3.1 | 9.4 | i | -18.1 | -3.9
CCOc1ccc2nc3ccc4[nH]onc4c3c2c1 | i | 42.1 | 30.8* | i | -36.6 | 1.6
Cc1ccc2oc(=O)c(/C=C(\O)c3cccs3)nc2c1 | i | 1.2 | 1.6 | i | -80.4 | 120.0*
C/C(=N\NS(=O)(=O)c1ccccc1)c1cccc(NC(=O)c2cccc(Cl)c2)c1 | i | 2.4 | 15.0* | i | -6.3 | -1.3
CCCc1c(-c2ccc(O)cc2)nn(-c2ccc(O)cc2)c1-c1ccc(O)cc1 | i | -3.0 | -26.0 | 100* | 10.1 | 4.9
